# Assay results taken from PubChem BioAssay (NCATS).
# Records with an inconclusive call do not appear. Activity calls are given as the source filed them.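 How the source made its calls, unless noted: active means compounds whose dose-response curve shows a full or clear partial loss of cell viability, called from curve shape rather than a numeric limit; inconclusive means weak partial curves or an effect only at the top dose; inactive means no dose-dependent loss of viability.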
# Assay: Cell Viability - Jurkat (AID 426;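 active means dose-dependent loss of cell ATP signal giving a full or clear fitted curve, ranked by lower potency value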)
# Details: qHTS
# In short: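 Seed 5000 Jurkat E6-1 cells/well; add compound; incubate 40 hr at 37 °C; add CellTiter-Glo; wait 20 min at room temperature; read luminescence. Fit concentration-response with Hill equation for AC50.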
# Potency means the concentration at half of the fitted maximal effect.
row,Compound,Potency
1,Cc1cc(C)nc(NS(=O)(=O)c2ccc(N)cc2)n1,> 92 µM (inactive)
2,C=CCNC(N)=S,> 92 µM (inactive)
3,CCN(CC)C(=O)c1cccc(C)c1,> 92 µM (inactive)
4,CC(=O)NS(=O)(=O)c1ccc(N)cc1,> 92 µM (inactive)

# Assay: Cell Viability - Hek293 (AID 427);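 further: cells exposed to compound for 40 hours at 37 °C before reading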
# Details: qHTS
# In short: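 HEK293 cells in complete medium were exposed to compound for 40 hr at 37 °C, then cellular ATP was read by CellTiter-Glo luminescence. Data were normalized to DMSO (basal) and 100 uM tamoxifen (100% inhibition), and AC50 came from Hill fits.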
row,Compound,Potency
1,Cc1cc(C)nc(NS(=O)(=O)c2ccc(N)cc2)n1,> 92 µM (inactive)
2,C=CCNC(N)=S,> 92 µM (inactive)
3,CCN(CC)C(=O)c1cccc(C)c1,> 92 µM (inactive)
4,CC(=O)NS(=O)(=O)c1ccc(N)cc1,> 92 µM (inactive)

# Assay: Cell Viability - HepG2 (AID 433; calls by dose curve;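 further: potency for ATP loss meaning cytotoxicity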)
# Details: qHTS
# In short: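 ATP luminescence (CellTiter-Glo) after 40 h compound exposure, 37 °C, HepG2, 1500 cells/well, complete medium. Normalized: DMSO = basal, 100 uM tamoxifen = 100% inhibition. AC50 via standard Hill equation.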
row,Compound,Potency
1,Cc1cc(C)nc(NS(=O)(=O)c2ccc(N)cc2)n1,> 92 µM (inactive)
2,C=CCNC(N)=S,> 92 µM (inactive)
3,CCN(CC)C(=O)c1cccc(C)c1,> 92 µM (inactive)
4,CC(=O)NS(=O)(=O)c1ccc(N)cc1,> 92 µM (inactive)
